Reference: PubChem BioAssay AID602410 (Johns Hopkins Ion Channel Center, 2012)
Hit rate of the full screen: of about 340,000 compounds, about 2,800 (0.82%) were called active.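 How the source made its calls: active means B-score under library mean minus 4 SD, starting fluorescence ratio at most library mean plus 5 SD; inactive means the rest.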 The sample as a whole holds a higher share of actives than the screen did.

biological target: Potassium channel subfamily K member 3 (Homo sapiens) (UniProt O14649); assay: blockers of TASK1 two-pore potassium channel – CHO cells, FluxOR thallium flux, B-score, primary screen (AID 602410); conditions: CHO-KCNK3 thallium flux, FluxOR fluorescence, at 10 µM; hits give low values;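 on B-score: more negative B-score means stronger inhibition of thallium flux through KCNK3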
Sequence (O14649 whole entry, looked up): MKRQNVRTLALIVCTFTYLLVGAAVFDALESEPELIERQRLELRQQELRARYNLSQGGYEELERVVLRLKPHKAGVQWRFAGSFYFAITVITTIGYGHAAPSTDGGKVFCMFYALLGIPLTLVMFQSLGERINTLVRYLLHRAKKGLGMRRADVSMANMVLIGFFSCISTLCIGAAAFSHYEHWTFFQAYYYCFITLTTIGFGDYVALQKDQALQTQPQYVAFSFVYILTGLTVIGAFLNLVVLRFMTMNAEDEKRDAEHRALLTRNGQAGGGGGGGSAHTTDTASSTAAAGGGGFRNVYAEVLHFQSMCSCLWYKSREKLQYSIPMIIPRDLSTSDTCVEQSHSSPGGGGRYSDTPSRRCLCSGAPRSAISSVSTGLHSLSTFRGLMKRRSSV

B-score, active:
CCCCCCCCn1c2c(c(=N)c3c1CCC3)CCCC2 -9.82, CCC1CCCCN1C(=O)Nc1cccc(NC(=O)N2CCCCC2CC)c1 (centres undefined) -10.6, Cc1nc2ccccc2cc1OCc1ccc(F)cc1 -11.4, COC(=O)c1cc(NC2c3ccccc3C(=O)N2c2ccc(Cl)cn2)cc(C(=O)OC)c1 (centres undefined) -10.8, Cc1cc(C)c(S(=O)(=O)c2ccccc2)c(OC(=O)c2c(F)cccc2Cl)n1 -14.3, Cc1cccc(C(=O)Nc2ccccc2N2CCN(c3ccc(F)cc3)CC2)c1 -12.2, COc1ccc(S(=O)(=O)NCCCCOc2ccc(Cl)cc2)cc1 -9.65

B-score, inactive:
CCOc1c(Br)cc(/C=C2\C(=O)N(CCC#N)N=C2C)cc1OC, COc1cc(NC(=O)c2cccs2)ccc1NC(=O)c1ccccc1Cl, Cc1c(NS(=O)(=O)c2ccc(NC3CCCC3)c([N+](=O)[O-])c2)c(=O)n(-c2ccccc2)n1C, O=C(Nc1ccncc1)Nc1ccc(F)cc1, CCOc1ccc(N(CC(=O)OC)S(=O)(=O)c2c(C)noc2C)cc1, C/C(=N/NC(=O)c1ccc(Br)o1)c1ccc(C)o1, COc1ccccc1CN1CCN(C(c2ccccc2)c2ccccc2)CC1, O=C1c2ccccc2C(Nc2ccc3c(c2)OCCO3)N1Cc1ccco1 (centres undefined), O=[N+]([O-])c1ccc(N/N=C2/CCCCC2c2ccccn2)c([N+](=O)[O-])c1 (centres undefined), CC(=O)c1cccc(NC(=O)CN2C(=O)c3cccnc3Oc3ccc(Cl)cc32)c1, COc1cccc(CN(C)CC(=O)Nc2ccccc2C(=O)Nc2ccccc2)c1, CC(C)c1ccc(OCC(O)Cn2cnc3ccccc32)cc1 (centres undefined), CCOc1ccc(CCNC(=O)COC(=O)c2ccc(F)c(S(=O)(=O)N3CCOCC3)c2)cc1OCC, CCCCCOc1ccc(/C=C/C(=O)NCCc2nc3ccccc3[nH]2)cc1OC, Cn1c(SCC(=O)N2CCCC2)nnc1-c1cccs1, O=C(c1cc(-c2cccc(O)c2)on1)N1CCc2ccccc2C1, Cc1ccc(F)c(NC(=O)CCOc2ccccc2C)c1, CC12CN3CC(C)(CN(C1)C3c1ccc(Cl)cc1Cl)C2=O (centres undefined), CCOc1ccc(C2c3[nH]c4ccccc4c3CCN2Cc2cn(CC)nc2C)cc1 (centres undefined), COc1nc(NCc2ccc(Cl)cc2)nc(OC)n1, COc1cccc(NC(=O)C(Sc2nc3ccccc3c(=O)n2CC(C)C)c2ccccc2)c1 (centres undefined), S=c1[nH]nc(-c2ccco2)n1/N=C/c1ccc(Br)s1, O=C(Oc1ccccc1C(=S)N1CCCCC1)c1cc([N+](=O)[O-])cc([N+](=O)[O-])c1, Oc1ccc(-c2nc3ccccc3nc2-c2ccc(O)cc2O)c(O)c1, COc1ccc2c3c(c(=O)oc2c1OCC(=O)C(C)(C)C)CCCC3, O=C(CNC(=O)c1ccc(Br)o1)Nc1ccccc1, COC(=O)c1c(NC(=O)c2ccccc2F)sc2c1C(C(=O)OC)CC2 (centres undefined)
